# Experimental data from the supplement of paper PMC10981050.
# Values joined by “and” are separate entries in the source; they are usually repeats but may differ in a detail not shown here. Equal entries are not always repeated.
# Columns and labels:
# Assay in all cases: cell viability relative to vehicle control; higher = less cytotoxic
# Details in all cases: 10 µM
# K562 = test system: K562
# How it was run: (§1)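 Each screen used CRISPR-edited mutant and wild-type clones from four leukaemia lines. Compounds were acoustically dispensed at a single 10 µM dose, and CellTiter-Glo luminescence was read after 48 h with the supernatant first removed. Viability was analysed in Genedata Screener and given as percent of the on-plate vehicle control.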
# MARIMO = test system: MARIMO
# How it was run: as §1
# MOLM14 = test system: MOLM14
# How it was run: as §1
# OCI-AML2 = test system: OCI-AML2
# How it was run: as §1
Compound,cell viability (K562; SRSF2 genotype: SRSF2 P95H/wt),cell viability (K562; SRSF2 genotype: SRSF2 wt/wt) [%],cell viability (MARIMO; SRSF2 genotype: SRSF2 P95H/wt) [%],cell viability (MARIMO; SRSF2 genotype: SRSF2 wt/wt) [%],cell viability (MOLM14; SRSF2 genotype: SRSF2 P95H/wt) [%],cell viability (MOLM14; SRSF2 genotype: SRSF2 wt/wt) [%],cell viability (OCI-AML2; SRSF2 genotype: P95H/wt) [%],cell viability (OCI-AML2; SRSF2 genotype: wt/wt) [%]
CCc1cncnc1N1CCN(Cc2nc3ccc(C(F)(F)F)cc3[nH]2)CC1,72.3% and 72.8%,73.1,66.4,47.9,57.4,66.5,32.3,43.3
CC1(C)S[C@@H]2[C@H](NC(=O)[C@H](NC(=O)N3CCN(S(C)(=O)=O)C3=O)c3ccccc3)C(=O)N2[C@H]1C(=O)O [Mezlocillin Sodium],100% and 98.1%,102,101,112,100,101,97.4,112
S=C(NCc1ccc2c(c1)OCO2)N1CCN(c2ncnc3c2oc2ccccc23)CC1 [Amuvatinib (MP-470)],62.3% and 74.9%,64.2,50.3,41.5,68.2,76.4,28,42.5
Cc1cc(F)c(Nc2ncnc3cc(OCc4ccccc4)ccc23)cc1O,82.7% and 95.5%,94.6,73.6,97.9,93.3,102,71.2,81
COc1cc2c(cc1OC)-c1cc3ccc(OC)c(OC)c3c[n+]1CC2 [Palmatine],80.5% and 88.6%,90.2,92.6,92,93.5,90.9,88.8,78.7
N#Cc1ccc2ncnc(NCCc3ccccc3)c2c1 [Senexin A],85% and 87.1%,92.4,91.8,94,77.1,95.1,58.2,63
COc1cc2c(Oc3ccc4[nH]c(C)cc4c3F)ncnc2cc1OCCCN1CCCC1 [Cediranib (AZD2171)],4.41% and 2.97%,11.7,55.1,48.3,2.27,1.47,9.24,21.7
CC(C)[C@H](CO)Nc1nc(Nc2cccc(Cl)c2)c2ncn(C(C)C)c2n1 [Purvalanol A],82.5% and 94.9%,85.1,72,83,41.2,33.9,47.6,54.3
COc1cc(OCc2cccc(-c3ccccc3)c2C)cc(OC)c1CN1CCCC[C@H]1C(=O)O [PD-1/PD-L1 inhibitor 1],87.3% and 92.7%,100,83.7,85.2,89.8,95.3,68.2,73.2
CCCCCCCCCCCCCCCCCCCC(=O)O [Arachidic acid],95.7% and 93.1%,98.9,96,96.3,96.1,103,103,109
CC1(C)CCCC2(C)C1CCC1(C)OC(=O)CC12 (stereo not drawn) [Sclareolide (Norambreinolide)],109% and 97.8%,99.8,95.2,98.7,101,106,102,89.7
NC(=O)Cc1cccc(C(=O)c2ccccc2)c1N [Nepafenac],96.5% and 95.7%,91.7,93.8,93.8,95.4,96.5,87.7,92.4
C[C@](N)(Cc1ccc(O)c(O)c1)C(=O)O [Methyldopa (Aldomet)],90.6% and 100%,100,97.2,104,98.3,101,98.4,96.6
CC(=O)CCc1ccccc1 [Benzylacetone],100% and 103%,104,101,92.5,106,98.6,106,94.8
COc1ccc2c(c1O)-c1c(O)c(OC)cc3c1[C@H](C2)[N+](C)(C)CC3 [Magnoflorine],97.9% and 97.3%,101,98,105,99.3,100,103,107
Clc1cccc(CN=C2Nc3ccccc3NC23CCNCC3)c1 [Liproxstatin-1],68.8% and 75.6%,70,73,70.1,68.9,80.1,93.5,71.5
C[C@@H]1CC[C@@]2(OC1)O[C@H]1C[C@H]3[C@@H]4CC=C5C[C@@H](O)C[C@@H](O)[C@]5(C)[C@H]4CC[C@]3(C)[C@H]1[C@@H]2C [Ruscogenin],96.3% and 102%,98,98.9,103,103,110,89.2,94.3
COc1cc(OC2CCN(C)CC2)ccc1Nc1ncc2c(n1)n(C1CCCC1)c(=O)n2C,81.2% and 76.4%,78.1,44.7,38.6,10.8,14,4.89,13.5
[F][Ti]([F])([F])[F] [Titanium tetrafluoride],102% and 89.4%,98.7,99.2,105,97.3,102,98.9,99
CCC(CC)CC1(C(=O)Nc2ccccc2SC(=O)C(C)C)CCCCC1,94.6% and 96.2%,103,96,97.5,90.1,95.5,83.2,85.5
CO[C@@H]1[C@@H](OC(N)=O)[C@@H](O)[C@H](Oc2ccc3c(O)c(NC(=O)c4ccc(O)c(CC=C(C)C)c4)c(=O)oc3c2C)OC1(C)C [Novobiocin sodium (Albamycin)],103% and 87.6%,82.6,91.6,92.9,93.6,89.7,91.4,94.4
